Measurements taken from PubChem BioAssay AID2330 (Broad Institute, 2010).
In all, about 37,000 compounds went through this assay and about 2,800 (7.6%) were called active. About 1% were inconclusive and are not listed. No stated cut-off is given here; in the data, active means inhibition above about 80%; inconclusive means no clear call, values can overlap the other calls; inactive means below that. This excerpt belongs to a sample that is enriched for actives.

assay: NOMO-1 AML cell viability reduction, primary screen, STK33 inhibitor project, CellTiter-Glo luminescence (AID 2330); conditions: NOMO-1 AML viability, 72 h, stronger effect = higher value, concentration not given here

SMILES	inhibition
CC(C)Nc1nc(Cl)nc(NC(C)C)n1	8.29% (inactive)
COc1ccccc1N1C(=O)NC(=O)C(CCc2ccncc2)(Cc2cccc3ccccc23)C1=O (stereo not given)	32.3% (inactive)
CCCCC/C=C\C/C=C\C/C=C\C/C=C\CCCCCC(=O)NCCO	10.8% (inactive)
CCCCCCCCCCCCCC(=O)O[C@@H]1[C@@H](C)[C@@]2(O)[C@@H](C=C(CO)C[C@]3(O)C(=O)C(C)=C[C@@H]23)[C@@H]2C(C)(C)[C@]12OC(C)=O	98.2% (active)
C[C@H]1O[C@@H](O[C@H]2CC[C@]3(CO)C4CC[C@]5(C)[C@@H](C6=CC(=O)OC6)CC[C@]5(O)[C@@H]4CC[C@H]3C2)[C@H](O)[C@H](O)[C@@H]1O[C@@H]1O[C@H](CO)[C@@H](O)[C@H](O)[C@H]1O (stereo not given in full)	119% (active)
CC(C)c1ccc2c(c1O)CC[C@H]1C3=C(CC[C@]21C)C(=O)OC3	24.4% (inactive)
Cc1ncsc1CCCl	11.2% (inactive)
CCCCn1c(C)c(C(C)=O)c2c(OCC(=O)O)c(Cl)c(Cl)c(Cl)c21	-7.33% (inactive)
COC1=CC23CCN(C)[C@H](Cc4cc(OC)c(OC)cc42)C3=CC1=O	24.6% (inactive)
C=CC(C)(C)c1cc2cc3c(cc2oc1=O)O[C@H](C(C)(C)O)C3	45.2% (inactive)
O=C(Nc1ccc2c(C(F)(F)F)cc(=O)oc2c1)c1nc2ncccn2n1	7.98% (inactive)
c1ccc2c(c1)[I+]c1ccccc1-2	141% (active)
C[C@H]1CCC/C=C/C2C[C@H](O)C[C@H]2[C@H](O)/C=C\C(=O)O1 (stereo not given in full)	122% (active)
COc1c(C(C)C)cc2c(c1O)[C@@]1(C(=O)O)CCCC(C)(C)C1CC2 (stereo not given in full)	16% (inactive)
Cc1cc(OCc2cc(C(=O)O)oc2C)c2c3c(c(=O)oc2c1)CCCC3	0.325% (inactive)
O=C(c1ccccc1)C12CN3CN(CN(C3)C1)C2	-14.9% (inactive)
COc1ccc2[nH]cc(CCNCc3ccc(Br)cc3)c2c1	48.6% (inactive)
CCCN(C/C=C/I)C1CCc2ccc(O)cc2C1 (stereo not given)	31.2% (inactive)
COC1=C[C@@H]2[C@@H]3Cc4ccc(OC)c(O)c4[C@]2(CCN3C)CC1=O	-7.75% (inactive)
COc1ccc(CNCc2nc3ccccc3c(=O)n2-c2ccc(F)cc2)cc1	23.8% (inactive)
